Here are results for six molecules from PubChem BioAssay (Tox21).

The structures appear in SMILES notation. Records with an inconclusive call do not appear. Calls of active or inactive are those of the source. Unless noted, the call rests on the fitted dose curve; in most records, active means well fitted curve in the direction sought with a large enough effect in the repeat runs; inconclusive means weak or mixed curves; inactive means no such curve, though single readings can be large; an effect the other way counts as inactive or inconclusive.

Assay [1] is described as follows: qHTS assay to identify small molecule antagonists of the androgen receptor (AR) signaling pathway using the MDA cell line in the presence of 0.5 nM R1881 - cell viability counter screen (AID 1259242). Further: potency means the concentration at half of the fitted maximal effect; nearly all actives have a fitted effect of over 45% in size. A digest of the protocol:
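qHTS format. MDA-kb2 (MMTV-luc, AR/GR responsive) + cpd + 0.5 nM R1881 final, 16 hr 37C/0% CO2 → CellTiter-Fluor 30 min → fluorescence intensity.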

Assay [2] in a line: qHTS assay to identify small molecule HDAC inhibitors - cell viability counter screen (AID 1259365). Further: nearly all actives have a fitted effect of over 50% in size. Further: potency means the concentration at half of the fitted maximal effect. Put shortly: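 Counter screen in wild-type HCT-116 cells: compounds dissolved in DMSO are pin-transferred onto overnight-plated cells and left 2hr at 37C. ATP-based CellTiter-Glo luminescence then measures viable cells.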
On the technique in general: In qHTS, concentration-response curves come from the screen itself.

Assay [3] can be described thus: qHTS assay to identify small molecule agonists of the sonic hedgehog signaling (Shh) pathway - cell viability counter screen (AID 1259366). Further: nearly all actives have a fitted effect of over 50% in size. Further: potency means the concentration at half of the fitted maximal effect. Put shortly: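 Cells are plated at 2,000 per well and left 4hr at 37C, 5% CO2 before compound addition. After 23hr of treatment, CellTiter-Fluor reagent is added for 1hr at 37C and fluorescence is measured.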
The nature of assay [4]: qHTS assay to identify small molecule agonists of the sonic hedgehog signaling (Shh) pathway (AID 1259368; calls by dose curve;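 further: NIH/3T3-derived 3T3Gli1-Luc cells carrying a stable Gli1-driven firefly luciferase reporter; series mostly up to about 92 µM; nearly all actives have a fitted effect of over 15% in size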). A digest of the protocol:
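Quantitative high-throughput format using a Gli1-driven firefly luciferase reporter line derived from NIH/3T3 cells. After a 24 hr compound treatment at 37 C and 5% CO2, luminescence reported Gli1 response element activity.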

A short description of assay [5]: qHTS assay to identify small molecule antagonists of the sonic hedgehog signaling (Shh) pathway (AID 1259369; calls by dose curve; further: nearly all actives have a fitted effect of over 45% in size; further: potency means the concentration at half of the fitted maximal effect). Put shortly:
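Stable Gli1-Luc reporter NIH/3T3 clone; quantitative HTS in stimulated mode with conditioned medium. Luminescence measured after 24hr compound treatment at 37 C.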

Assay [6] has as its target Estrogen receptor beta (Homo sapiens) (UniProt Q92731). The assay can be described thus: qHTS assay to identify small molecule antagonists of the estrogen receptor beta (ER-beta) signaling pathway (AID 1259378; active means well fitted inhibition curve with a large enough effect in the signal ratio in the repeat runs, not every such curve was filed as active; the % refers to the signal ratio; further: potency means the concentration at half of the fitted maximal effect). Put shortly: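 Antagonist mode: compounds added to beta-lactamase reporter HEK293T ER-beta-UAS cells stimulated with E2 (1nM final), 16 hr at 37C. LiveBLAzer B/G FRET substrate, 2 hours room temperature, fluorescence read-out.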

A short description of assay [7]: qHTS assay to identify small molecule agonists of the androgen receptor (AR) signaling pathway in the presence of an antagonist - cell viability counter screen (AID 1259379). Further: potency means the concentration at half of the fitted maximal effect; nearly all actives have a fitted effect of over 25% in size. Put shortly: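 Nilutamide-containing (3.0uM final) MDA-kb2 cultures, 3,000 cells/well, were treated with compounds across 15 concentrations. After 16 hr at 37C with no CO2, cell viability was determined by CellTiter-Fluor fluorescence in the luciferase assay wells.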

Assay [8] is described as follows: qHTS assay to identify small molecule agonists of the estrogen receptor beta (ER-beta) signaling pathway - cell viability counter screen (AID 1259380). Further: potency means the concentration at half of the fitted maximal effect; nearly all actives have a fitted effect of over 30% in size. Put shortly:
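Steps: plate ER-beta-UAS-bla HEK293T cells, rest 6 hr; add compounds in DMSO; incubate 16 hr at 37C, 5% CO2; add FRET substrate 2 hr; add CellTiter-Glo, wait 30 min at room temperature; read luminescence.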

Assay [9] in a line: qHTS assay to identify small molecule antagonists of the estrogen receptor beta (ER-beta) signaling pathway - cell viability counter screen (AID 1259382). Further: nearly all actives have a fitted effect of over 55% in size. Further: potency means the concentration at half of the fitted maximal effect. A digest of the protocol:
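Viability is scored by CellTiter-Glo luminescence (30 min, room temperature) in ER-beta-UAS-bla HEK293T wells already read for reporter fluorescence. Compound exposure lasts 16 hr at 37C alongside 1nM 17-beta-estradiol in charcoal-stripped serum medium.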

Assay [10] in a line: qHTS assay to identify small molecule agonists or antagonists of the thyroid stimulating hormone receptor (TSHR) signaling pathway - wild type cell line counter screen (AID 1259384; calls by dose curve). Put shortly: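 Counter screen in untransfected Hek293: compounds (15-point titration, triplicate) plus phosphodiesterase inhibitor Ro20-1724 added after 18 h plating; 30 min RT. Intracellular cAMP via competitive d2/cryptate immunoassay, 1 h incubation.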

Assay [11] is described as follows: qHTS assay to identify small molecule agonists of the estrogen receptor alpha (ER-alpha) signaling pathway in the presence of an antagonist - cell viability counter screen (AID 1259386).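 Further: cells exposed to compounds for 22 h at 37 °C before the viability read; nearly all actives have a fitted effect of over 30% in size.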 Further: potency means the concentration at half of the fitted maximal effect. Put shortly:
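In this counter screen, compound effects on VM7Luc4E2 viability were tested in the presence of the antagonist ICI-182,780 at 10.0nM final. Compounds were dosed at 15 concentrations, exposure lasted 22hr, and the CellTiter-Fluor signal was read.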

In assay [12] the target is Androgen receptor (Homo sapiens) (UniProt P10275). The assay can be described thus: qHTS assay to identify small molecule antagonists of the androgen receptor (AR) signaling pathway using the MDA cell line in the presence of 0.5 nM R1881 (AID 1259243). Further: nearly all actives have a fitted effect of over 50% in size. Further: potency means the concentration at half of the fitted maximal effect. Put shortly:
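Antagonist mode quantitative HTS in MDA-kb2 MMTV-luciferase cells, agonist R1881 at 0.5 nM final, 16 hr exposure at 37C and 0% CO2, luminescent detection.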

In assay [13] the target is Estrogen receptor (Homo sapiens) (UniProt P03372). Kind of assay: qHTS assay to identify small molecule antagonists of the estrogen receptor alpha (ER-alpha) signaling pathway using the BG1 cell line in the presence of 0.1 nM 17-beta-estradiol (AID 1259244). Further: nearly all actives have a fitted effect of over 50% in size. Further: potency means the concentration at half of the fitted maximal effect. A digest of the protocol:
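Reporter is a stably transfected luciferase under four estrogen responsive elements in VM7Luc4E2 cells expressing native full-length ER-alpha; inhibition of 0.1 nM (final) 17beta-estradiol-driven signal over 22 h is read by luminescence.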

Assay [14] is described as follows: qHTS assay to identify small molecule HDAC inhibitors (AID 1259364).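 Further: wild-type HCT-116 cells with endogenous class I/II HDAC activity; top concentration of the series differs between compounds; nearly all actives have a fitted effect of over 45% in size.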 A digest of the protocol:
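Quantitative high-throughput format: overnight-seeded HCT-116 cells got compounds for 2 hr at 37C; HDAC-Glo I/II reagent added, 30 min RT, luminescence measured.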

The target in assay [15] is Androgen receptor (Homo sapiens) (UniProt P10275). The assay can be described thus: qHTS assay to identify small molecule agonists of the androgen receptor (AR) signaling pathway in the presence of an antagonist (AID 1259381; calls by dose curve; further: nearly all actives have a fitted effect of over 15% in size; further: potency means the concentration at half of the fitted maximal effect). A digest of the protocol:
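Reporter-gene luminescence from MDA-kb2 cells exposed 16hr at 37C (0% CO2) to 15-point compound titrations with 3.0uM final nilutamide as AR antagonist.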

For assay [16], the target named is Thyrotropin receptor (Homo sapiens) (UniProt P16473). Kind of assay: qHTS assay to identify small molecule antagonists of the thyroid stimulating hormone receptor (TSHR) signaling pathway (AID 1259385; calls by dose curve; further: nearly all actives have a fitted effect of over 20% in size; further: potency means the concentration at half of the fitted maximal effect). A digest of the protocol: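 Antagonist mode: compound-treated TSHR-expressing HEK293 cells were stimulated with 1.5 ng/mL TSH (final) in presence of Ro20-1724 for 30 min at RT. HTRF cAMP detection after 1 h; each compound tested at 15 concentrations, triplicate.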

Assay [17] has as its target Estrogen receptor (Homo sapiens) (UniProt P03372). The assay can be described thus: qHTS assay to identify small molecule agonists of the estrogen receptor alpha (ER-alpha) signaling pathway in the presence of an antagonist (AID 1259383; calls by dose curve; further: top concentration of the series differs between compounds; nearly all actives have a fitted effect of over 15% in size). Put shortly: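 Readout was ERE-driven luciferase luminescence in VM7Luc4E2 cells, which express full-length ER-alpha endogenously. Compounds were tested at 15 concentrations for 22hr alongside 10.0nM ICI-182,780 (final concentration).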

Assay [18] has as its target Estrogen receptor beta (Homo sapiens) (UniProt Q92731). The assay can be described thus: qHTS assay to identify small molecule agonists of the estrogen receptor beta (ER-beta) signaling pathway (AID 1259377; active means well fitted activation curve with a large enough effect in the signal ratio in the repeat runs, not every such curve was filed as active; the % refers to the signal ratio). Put shortly: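 Agonist mode cell assay in GripTite HEK293T cells expressing an ER-beta fusion that drives beta-lactamase from an Upstream Activator Sequence; 16 hr compound exposure at 37C, then 2 h LiveBLAzer B/G FRET substrate at room temperature, fluorescence read-out.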

Assay [19] in a line: qHTS assay to identify small molecule phospholipidosis (PLD) inducers (AID 1259344; active means well fitted curve in the direction sought with a large enough effect; an effect the other way counts as inactive or inconclusive). Put shortly:
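Phospholipid accumulation was scored by imaging: fixed, Hoechst-counterstained HepG2 cells stained with LipidTOX Red after 24 h compound exposure at 37 C. Read-outs were pit count and pit intensity per well or per cell, with amiodarone and DMSO controls.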

Assay [20] in a line: qHTS assay to identify small molecule antagonists of the sonic hedgehog signaling (Shh) pathway - cell viability counter screen (AID 1259367). Further: nearly all actives have a fitted effect of over 55% in size. Put shortly:
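Viability was read by CellTiter-Fluor fluorescence in the same wells, reagent added 23 hr into compound treatment and incubated 1 hr at 37C. The 3T3 Gli1-Luc reporter cells (2,000/well) received conditioned medium after compound and ran 24 hr.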

Chain of Androgen receptor (Homo sapiens) (P10275 whole entry, looked up): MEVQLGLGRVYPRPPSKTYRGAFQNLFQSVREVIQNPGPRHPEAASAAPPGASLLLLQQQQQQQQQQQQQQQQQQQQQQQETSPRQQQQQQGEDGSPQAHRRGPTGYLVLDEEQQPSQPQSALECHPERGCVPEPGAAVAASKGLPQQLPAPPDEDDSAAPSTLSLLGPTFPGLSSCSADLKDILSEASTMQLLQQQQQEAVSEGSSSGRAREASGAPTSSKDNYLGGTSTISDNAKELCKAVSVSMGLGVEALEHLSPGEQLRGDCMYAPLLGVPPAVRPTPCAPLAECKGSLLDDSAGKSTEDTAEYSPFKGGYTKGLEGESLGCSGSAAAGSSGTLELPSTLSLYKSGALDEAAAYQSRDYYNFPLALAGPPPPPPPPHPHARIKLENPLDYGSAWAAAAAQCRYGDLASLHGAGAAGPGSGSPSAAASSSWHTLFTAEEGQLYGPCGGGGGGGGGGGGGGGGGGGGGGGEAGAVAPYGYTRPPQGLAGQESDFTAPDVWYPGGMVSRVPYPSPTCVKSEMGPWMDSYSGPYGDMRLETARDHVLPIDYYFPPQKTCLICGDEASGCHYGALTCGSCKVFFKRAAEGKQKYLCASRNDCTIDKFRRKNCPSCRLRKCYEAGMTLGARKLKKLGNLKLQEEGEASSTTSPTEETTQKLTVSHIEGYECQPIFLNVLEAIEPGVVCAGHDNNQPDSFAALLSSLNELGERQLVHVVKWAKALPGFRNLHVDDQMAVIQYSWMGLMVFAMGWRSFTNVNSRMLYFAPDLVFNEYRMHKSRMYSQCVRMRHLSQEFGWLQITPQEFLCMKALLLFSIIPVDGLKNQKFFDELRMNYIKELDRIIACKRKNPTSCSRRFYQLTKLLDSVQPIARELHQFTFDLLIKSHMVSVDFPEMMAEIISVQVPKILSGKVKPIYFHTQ
Chain of Thyrotropin receptor (Homo sapiens) (P16473 whole entry, looked up): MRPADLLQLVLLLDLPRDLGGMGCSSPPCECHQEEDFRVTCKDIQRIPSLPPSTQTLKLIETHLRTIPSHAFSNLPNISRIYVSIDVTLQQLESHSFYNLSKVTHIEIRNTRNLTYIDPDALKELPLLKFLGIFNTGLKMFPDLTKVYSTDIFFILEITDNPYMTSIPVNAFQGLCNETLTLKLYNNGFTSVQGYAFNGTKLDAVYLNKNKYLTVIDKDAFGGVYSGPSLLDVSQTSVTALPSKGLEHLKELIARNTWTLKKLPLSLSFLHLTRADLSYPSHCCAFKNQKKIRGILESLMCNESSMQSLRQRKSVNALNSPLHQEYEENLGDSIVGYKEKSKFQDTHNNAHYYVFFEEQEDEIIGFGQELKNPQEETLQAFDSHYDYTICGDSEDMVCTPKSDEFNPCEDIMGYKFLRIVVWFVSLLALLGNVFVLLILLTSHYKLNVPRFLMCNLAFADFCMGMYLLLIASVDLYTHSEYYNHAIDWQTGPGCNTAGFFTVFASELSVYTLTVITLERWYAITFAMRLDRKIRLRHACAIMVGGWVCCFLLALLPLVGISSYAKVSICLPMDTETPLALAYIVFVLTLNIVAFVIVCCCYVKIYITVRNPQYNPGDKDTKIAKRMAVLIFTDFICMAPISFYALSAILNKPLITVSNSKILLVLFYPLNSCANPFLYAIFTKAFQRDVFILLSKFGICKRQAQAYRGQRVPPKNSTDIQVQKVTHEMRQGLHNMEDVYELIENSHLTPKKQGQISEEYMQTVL
Chain of Estrogen receptor (Homo sapiens) (P03372 whole entry, looked up): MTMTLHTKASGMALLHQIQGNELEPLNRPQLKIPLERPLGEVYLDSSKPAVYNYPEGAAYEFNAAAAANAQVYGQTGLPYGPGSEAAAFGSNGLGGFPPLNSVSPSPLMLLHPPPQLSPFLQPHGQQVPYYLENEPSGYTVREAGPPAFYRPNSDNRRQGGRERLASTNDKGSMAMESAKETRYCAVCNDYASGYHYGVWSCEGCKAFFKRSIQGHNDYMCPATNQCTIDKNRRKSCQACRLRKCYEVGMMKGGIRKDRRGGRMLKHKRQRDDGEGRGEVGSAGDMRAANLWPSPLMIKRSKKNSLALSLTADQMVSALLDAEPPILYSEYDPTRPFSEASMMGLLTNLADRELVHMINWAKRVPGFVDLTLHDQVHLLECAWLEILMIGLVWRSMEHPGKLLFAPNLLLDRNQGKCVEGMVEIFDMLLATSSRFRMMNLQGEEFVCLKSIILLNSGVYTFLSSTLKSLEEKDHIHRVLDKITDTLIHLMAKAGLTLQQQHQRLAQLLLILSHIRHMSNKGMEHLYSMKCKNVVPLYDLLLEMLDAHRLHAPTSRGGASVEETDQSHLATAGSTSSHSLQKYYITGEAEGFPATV
Chain of Estrogen receptor beta (Homo sapiens) (Q92731 whole entry, looked up, the tested form may be a part): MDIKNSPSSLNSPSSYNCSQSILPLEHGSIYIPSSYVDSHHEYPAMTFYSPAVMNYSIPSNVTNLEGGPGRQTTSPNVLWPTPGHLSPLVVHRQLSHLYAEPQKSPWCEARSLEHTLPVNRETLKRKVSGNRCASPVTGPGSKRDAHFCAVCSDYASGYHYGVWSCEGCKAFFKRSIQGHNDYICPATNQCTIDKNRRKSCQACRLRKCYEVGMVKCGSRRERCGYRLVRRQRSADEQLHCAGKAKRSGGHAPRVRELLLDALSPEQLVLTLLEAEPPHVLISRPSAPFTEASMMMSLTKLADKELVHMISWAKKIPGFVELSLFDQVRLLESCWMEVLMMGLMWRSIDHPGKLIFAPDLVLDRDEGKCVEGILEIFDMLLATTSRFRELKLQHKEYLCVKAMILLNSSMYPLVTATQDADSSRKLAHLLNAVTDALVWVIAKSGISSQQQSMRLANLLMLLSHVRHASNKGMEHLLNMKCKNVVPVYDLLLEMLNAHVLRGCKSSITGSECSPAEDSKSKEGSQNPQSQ

With `CC(C)c1ccc2c(c1)CC[C@H]1[C@](C)(CN)CCC[C@]21C`, the Potency was 48.6 µM (active) in assay [1]; 48.6 µM (active) in assay [3]; 15.4 µM (active) in assay [5]; 61.1 µM (active) in assay [6]; 43.3 µM (active) in [7]; 54.5 µM (active) in assay [8]. The Potency in assay [9] is 61.1 µM (active). The Potency result in assay [2], in [4] and in assay [11] was “inactive” each time. The molecule was classed as inactive in assay [10].

For `Nc1ccc2c3c(cccc13)-c1ccccc1-2`, the Potency result in assay [12], in assay [13], in [14], in assay [2], in [5] and in [16] was “inactive” in each case. Besides, the Potency in assay [15] and in assay [9] was 49.1 µM (active) each time. In assay [10], the molecule was classed as inactive.

With `CCCCCCCCCCCC(=O)NCCCN(C)C`, the Potency was 68.6 µM (active) in assay [12]; 19.3 µM (active) in assay [5]; 54.5 µM (active) in assay [8]; 54.5 µM (active) in assay [9]; 61.1 µM (active) in [16]. Besides, the Potency result in assay [13], in [14], in assay [2], in assay [4], in assay [15] and in [17] was “inactive” in each case. For the same molecule, the Potency result in assay [11] was “inactive”.

With `COc1cc(-c2nc(NC(=O)c3cc4cc(C)cc(C)c4n3CC(=O)O)sc2CCC2CCCCC2)c(OC)cc1Cl`, the Potency in [12] is 56 µM (active); in assay [2], 25 µM (active); in [7], 56 µM (active); in assay [9], 39.7 µM (active). The Potency entry in assay [13], in assay [14], in assay [4], in assay [18], in assay [15] and in assay [17] was “inactive” in each case. Also, the Potency entry in assay [11] is “inactive”. Further, the outcome in [10] was inactive.

Regarding `O=C(NOCC1CC1)c1ccc(F)c(F)c1Nc1ccc(I)cc1Cl`, the Potency in assay [12] was 8.41 µM (active); in assay [5], 13.3 µM (active); in [6], 8.41 µM (active); in [7], 29.8 µM (active). The Potency entry in assay [19], in assay [14], in assay [2], in [3], in [20] and in [4] was “inactive” each time. For the same molecule, the Potency result in [18], in assay [15], in assay [9] and in assay [17] was “inactive” in each case.

Take `Nc1nc2ccccc2n1Cc1ccc(F)cc1`: the Potency in [12] is 7.5 µM (active); in assay [13], 10.6 µM (active); in [7], 26.6 µM (active); in assay [11] it was 29.8 µM (active). Besides, the Potency result in [14], in assay [2], in assay [3], in [20], in assay [4] and in assay [15] was “inactive” each time. Further, the Potency result in assay [9], in [17] and in [16] was “inactive” in each case. Besides, the molecule was classed as inactive in assay [10].
